# Reference: the supplement of paper PMC10338343
# ± gives the standard deviation.
# Tested on: MILI (PIWIL2) piRISC loaded with L1MC piRNA (26 nt)
# Assay: pre-steady-state target cleavage rate (min^-1); guide: L1MC piRNA 5'p-UAACUAAAUACUAUGCAAGCUGUAGG; MIWI and MILI are mouse PIWI proteins and EfPiwi is from a freshwater sponge; tags in brackets are library labels; higher = faster piRNA-guided slicing of the target
# Settings: auxiliary factor: 500 nM mouse GTSF1
# Summary of the method: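 For Cleave-'n-Seq, a transcribed, DNA-blocked target RNA library […] met 1 nM active affinity-purified piRISC with one synthetic guide at 33 °C for 0–8 or 0–960 min in HEPES–potassium acetate buffer, with or without 500 nM GTSF1 partner protein. Uncleaved targets were sequenced and normalised to depth and weakly complementary targets, with three trials pooled and k3 capped at 0.0001 min^-1. A burst-and-steady-state fit supplied the pre-steady-state cleavage rate.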
# 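Note: 1 nM active piRISC with 0.1 nM target library at 33 °C single turnover.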
row,Sequence,pre-steady-state target cleavage rate
1,UCCUGGAUGAGCUUGCAUUAGUAUUUAGUUA,0.00494 ± 0.0045
2,UCCUGGAUGUCGAUGCAUAGUUUUAAGUUA,0.00654 ± 0.0039
3,UCCUGGUAGUCCUUGCAUAGUAUUUAGAAA,0.0521 ± 0.017
4,UCCUGGAUCAGCUUGCAUAGUAUAUACUUA,0.0182 ± 0.0062
5,UCCUGGAUCAGGAUGCAUAGUAUUUAGAAA,0.0525 ± 0.011
6,UCCUGGUACAGCUUGGAUACUAUUUAGUUA,0.153 ± 0.059
7,UCCUGGAUGUGCUUGCAUAGUCAUUUAGUUA,0.00678 ± 0.0044
8,UCCUCCUACUCCUUGCAUAGUAUUUACAAA,0.0842 ± 0.022
9,UCCUGGAACAGCUUGCAUUAGUAUUUAGUUA,0.0128 ± 0.0055
10,UCCUGGUACAGCUUGCAUAGUAAAUAGUAA,0.151 ± 0.045
11,UCCUGGAUGUGCUUGCAUAGUAUAUUGUUA,0.0146 ± 0.0062
12,UCCUGGAUGUCGAAGUCAUAGUAUUUAGUUA,0.00447 ± 0.003
13,UCCUGGAUGAGCUUCGAUAGUAUUUAGUAA,0.0558 ± 0.012
14,UCCUGGAUGUCCAUGCAUAGUAUUUAGAUA,0.0163 ± 0.0062
15,UCCUGGUACAGCUUGCAUAGUAUAAACAAA,0.0195 ± 0.0074
16,UCCUGGAUGUCCUUGGUUAGUAUUUAGUAA,0.0915 ± 0.022
17,UCCUGGAUGUGCUUGCAUGUAUUUAGUUA,0.00502 ± 0.0043
18,UCCUGGAUCAGCUUGCAUACUAUUUACAAA,0.0104 ± 0.0042
19,UCCUGCUUGUGCUUGCAUAGUAUUUAGUAA,0.0582 ± 0.015

row,Sequence,pre-steady-state target cleavage rate
1,UCCUGGAUGUCCUUGCAUAGUUUAUAGUUA,0.0111 ± 0.006
2,UCCUGGAUCACCUUGCAUAGUAUUUACAAA,0.131 ± 0.031
3,UCCUGGAUGUGCUUGCUUAGUAUUUAGAAA,0.0749 ± 0.017
4,UCCUGGAUGUCGAAGCAUAGUAUUAAGUAA,0.0172 ± 0.0065
5,UCCUGGAACAGCUUGGAUAGUAUUUACUUA,0.0413 ± 0.012
6,UCCUGGAUCAGCUUGCAUAGUAUUAUCUUA,0.0326 ± 0.0079
7,UCCUGGAUGUCGAACCAUAGUUAAUAGUUA,< 0.0001
8,UCCUGCUACAGGAUGCAUAGUAUUUUCAAA,0.0053 ± 0.0038
9,UCCUCCUACAGCUUGCAAUCUAUUUAGUAA,0.0401 ± 0.0094
10,UCCUGGAUGAGCUUGCAUUGUAUUUACUUA,0.031 ± 0.012
11,UCCUGGAUGUCGAAGCAUAGUAUUAAGUUA,0.034 ± 0.0088
12,UCCUGGAUCAGCUUGCAUAGUAUUUUGUAA,0.0574 ± 0.016
13,UCCUGGAUGAGCUUGGUAAGUAUUUAGUAA,0.00762 ± 0.0042
14,UCCUCCUACAGCUUGCUAAGUAUUUAGAAA,0.0796 ± 0.016
15,UCCUGGAUGUCGAACGAUCAGUAUUUAGUUA,< 0.0001
16,UCCUGGAUGUCCUUGCAUAGUAUUUCGUUA,0.0489 ± 0.017
17,UCCUGGAACAGGAUGCAUAGUAUUUACAAA,0.0486 ± 0.017
18,UCCUCCUACAGCUUGCAAUCUAUUUACAAA,0.0157 ± 0.0069
